Pf Dd2 growth = qHTS Primary assay for Inhibitors of Plasmodium falciparum Dd2 growth in vitro | Potency, µM (series often up to 28.9 µM), inactives show top-dose activity, negative = inhibition, usual class: inhibitors | 120,000 tested, 4.3% active | P. falciparum Dd2 growth, SYBR Green, 72 h | AID 1347417, 2020; active means well fitted inhibition curve with a large enough effect;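 further: plate controls were DMSO vehicle for no effect and reference drug for full effect; nearly all actives have a fitted effect of over 65% in size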
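Infected erythrocytes (Dd2, 0.3% parasitemia, 2.5% hematocrit final) are added to compound in RPMI-1640/Albumax II medium, grown 72 h at 37C in low oxygen, then lysed with saponin/Triton-X containing SYBR Green and read by fluorescence.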
Starred values were filed as active, the others as inactive; i = inactive; [ ] = another dose, or the depositor's remark. The sample as a whole holds a higher share of hits than the screen did. Potency means the concentration at half of the fitted maximal effect.

SMILES | Pf Dd2 growth
Oc1ccccc1CN1CCOC[C@H]1c1ncc(-c2ccccc2)[nH]1 | -25.4%[44.1 µM]
Cc1c(F)cccc1NC(=O)N1C[C@@H](F)C[C@H]1C(=O)N1CCCCC1 | -12.4%
CCOc1ccc2c(c1)c(=O)c(S(=O)(=O)c1ccc(C)cc1)cn2Cc1ccccc1Cl | 12.6µM*
Cc1cccc(C(=O)N2CCc3cc(CNC(=O)c4ccco4)ccc32)c1 | 4.3%
O=C(N[C@H]1CCN2C(=O)c3cc(/C=C/c4ccccc4)ccc3NC(=O)[C@H]12)c1cnccn1 | -13.8%[44.1 µM]
CCc1ncc(CN2CCCC(C(=O)Nc3ccccc3-c3ccc(OC)cc3)C2)cn1 (stereo not given) | i
O=C(NCc1ccc(-c2ccccc2)cc1)[C@H]1CCC[C@H](O)C1 | -3.1%
Cc1ccc(-n2c(C)nc3c(cnn3-c3ccccc3)c2=O)cc1 | 14.3%
O=C(NCC1CCCN(C(=O)c2cc(=O)[nH]c(=O)[nH]2)C1)c1cccs1 (stereo not given) | 0.3%
Cc1ccc(NC(=O)C(=O)NCC(c2cccnc2)N2CCN(Cc3ccccc3)CC2)cc1C (stereo not given) | 5.62µM*
Cn1cc(CN2CC[C@@H](c3ccc4c(c3)OCO4)[C@H](O)C2)c2ccccc21 | 8.91µM*
CCN1c2cc(C(=O)Nc3ccc(OC(F)(F)F)cc3)ccc2C(=O)N2CCCCC21 (stereo not given) | 1.78µM*
CC(=O)Nc1ccc(OCC(=O)N2CCC(C)CC2)nc1 | 34.9%
O=C1NCCCCCCN(Cc2ccncc2)[C@@H]2CN(Cc3cccnc3)CC[C@H]12 | -18.8%
C[C@H]1[C@@H]2[C@@H](O)C([C@H](C)C(=O)NC(C)(C)C)CC[C@@]2(C)CC[C@@H]1NC(=O)c1cccc(F)c1 (stereo not given in full) | -4.7%
Cc1c(-c2cccc(NC(=O)Nc3ccc(Cl)cc3)c2)nc2ncccn12 | -24.3%
Cc1ccccc1C(=O)Nc1sc2c(c1C(=O)N1CCCCC1)CCC(C(C)(C)C)C2 (stereo not given) | 5.62µM*
CCOc1ccc(S(=O)(=O)N2CCCN(C)c3ccccc32)cc1 | -24.7%
CCOC(=O)c1c(C)oc2nc(C)nc(NCCCN3CCN(c4ccc(F)cc4)CC3)c12 | 11.2µM*
Cc1ccc(NC(=O)N2CCC3(CC2)CC(Cc2nc(-c4ccccc4)no2)CCO3)cc1C (stereo not given) | 8.91µM*
Cc1ccc(F)cc1S(=O)(=O)N1CCN(C2CCN(CCC(C)C)C2=O)CC1 (stereo not given) | -22.0%
Cc1cn2nc(C(=O)N3CCC(NC(=O)c4ccccc4Cl)CC3)cc2c(=O)[nH]1 | 31.4%
N#Cc1c(Nc2cccc(F)c2)sc(C(=O)c2ccc(Cl)cc2)c1N | 21.7%
COCCN1C(=O)[C@@H]2C[C@@H](CN2C(=O)Cc2ccccc2)Oc2ccccc21 | 14.7%[44.1 µM]
O=C1CCN(C(=O)C2CCN(C(=O)c3cccnc3)CC2)CCCCCCN1 | 18.5%
SMILES | Pf Dd2 growth
Cc1ccc(O)c(NC(=O)COCc2cc(-c3ccco3)on2)c1 | 17.9%
CC(C)c1nc2c(c(-c3ccc(O)cc3)n1)CN(Cc1cccn1C)CC2 | -18.8%
CNC(=O)c1cc[nH]c1C1CCCN(C(=O)Cn2c(=O)oc3ccccc32)C1 (stereo not given) | -28.2%
O=C(O)COc1ccc(-c2nccc3c2C(=O)N(Cc2c[nH]c4ccccc24)CC(COc2ccccc2)O3)cc1 (stereo not given) | i
CCCS(=O)(=O)N1CC(c2nc(CCOc3cccc(C)c3)no2)C1 | -17.3%
CCCSCCCNC(=O)c1ccc2c(c1)sc1nc(-c3ccc(OCC)cc3)cn12 | 3.55µM*
CCOC(=O)Cn1c(=O)n(-c2cccc(Cl)c2)c2nc(-c3ccccc3Cl)nc(C(N)=O)c21 | 10µM*
Cc1cccnc1CNC(=O)[C@H]1C[C@@H](C(=O)O)N(C)[C@H]1c1cccc(Cl)c1 | -11.0%
Cc1ccc(C(=O)N2CCn3c(nnc3-c3ccccc3)C2)cc1 | i
CC(C)c1ccc(CC(=O)N2CCCc3ncc(C(=O)Nc4ccn(C)n4)cc32)cc1 | -12.0%[44.1 µM]
CCCNC(=O)c1ccc(-n2c(-c3ccccc3)cc3c2CCC(C)C3)cc1 (stereo not given) | i
CCCc1noc(-c2cccn3c(CNC(=O)CCc4ccccc4)nnc23)n1 | -1.9%
COc1ccccc1N1CCN(C(=O)CCS(=O)(=O)c2cc(Br)cc3c2N(C(C)=O)CC3)CC1 | i
C#CCN(CC=C)C(=O)c1ccccc1OC1CCN(C(=O)c2cccnc2)CC1 | 0.7%
CCOC(=O)C1=C(CN2CCN(c3cc(C)ccc3C)CC2)NC(=O)NC1c1ccc(Cl)cc1 (stereo not given) | 10µM*
COC[C@@H]1CN(Cc2ccc(C#N)cc2)C[C@H]1C(=O)NC1CC1 | -7.1%
C#CCN(CC=C)Cc1cnc(S(=O)(=O)CC)n1CCCc1ccccc1 | i
CN(Cc1ccc2c(c1)OCO2)Cc1cc2n(n1)CCNC2 | -0.3%
CCCNC(=O)C1c2ccccc2C(=O)N(C2CCCCC2)C12CCCCC2 (stereo not given) | i
O=C1NCC2(CCN(Cc3ccc(F)cc3)CC2)Oc2ccccc21 | -12.4%
CNC(=O)[C@@H]1CN(C(=O)Cc2ccc(OC)c(OC)c2)C[C@H]1COC | -11.0%
O=C(NC1CCCC1)N1CCCC(Cc2nncn2Cc2ccccc2)C1 (stereo not given) | -8.2%
Cc1ccc(-c2c(C(=O)N(C)Cc3ccccc3)oc(=O)c3ccccc23)cc1 | -12.5%
C#CCN(C)C(=O)C[C@@H]1c2nc(-c3cccnc3)sc2C[C@@H]2[C@](C)(CO)[C@H](O)CC[C@]21C | -18.6%
COc1ccc(-c2noc(-c3cccn3CC(=O)Nc3cccc(Cl)c3)n2)cc1F | 2.51µM*
SMILES | Pf Dd2 growth
COCCN1C(=O)[C@H]2CN(Cc3cccc(OC)c3)C[C@H]2C1=O | 21.0%
CC(C)c1noc(C2CCCN(C(=O)NCCc3ccccc3)CCC(=O)NCC2)n1 (stereo not given) | 39.3%
COCc1noc([C@@H]2CN(Cc3ccc(F)c(OC)c3)C[C@H]2C(N)=O)n1 | -0.5%
CCN(CC)C(=O)[C@@H]1CCC[C@@H](NC(=O)c2cnccn2)CN(C)C(=O)C1 | 6.3%[44.1 µM]
Cc1nc(N2CCOCC2)c2c(C(=O)N3CCN(c4ccccc4)CC3)c(C)oc2n1 | 32.4%
Cc1cc(C)c2c(C)c(C(=O)N3CCC(c4nc5ccccc5s4)CC3)oc2c1 | 8.91µM*
CCc1cccc(NC(=O)c2ccc3c(c2)N(CC)C2CCCCN2C3=O)c1 (stereo not given) | 4.47µM*
Cc1ccnn1CCC(=O)Nc1nn(C)c2cccc(N3CCOCC3)c12 | 8.5%
COC(=O)CNC(=O)N1CCC(OC2CCN(S(C)(=O)=O)CC2)CC1 | 3.2%
COc1ccc(N2CCN(CC(O)COc3ccc(C(C)(C)C)cc3)CC2)cc1 (stereo not given) | -6.1%
O=C(c1nc(-c2cc(Cl)cc(Cl)c2)c2ccccn12)N1CCN(c2ncccn2)CC1 | i
COC(=O)c1sc(-c2ccccc2)cc1NC(=O)c1cccc(F)c1 | i[5.79 µM]
COc1ccc(CN2Cc3[nH]nc(-c4ccccc4Cl)c3CC2=O)cc1 | i
Cc1nc2ccc(C(=O)N3C[C@@H](CN4CCCCC4)[C@@H](CO)C3)cc2s1 | -17.6%
O=C(CCC1CCN(C(=O)c2ccccc2)CC1)Nc1ccc(F)cc1F | -21.6%
CC(C)N1CC2CCC(C1)N2Cc1cccc(C#N)c1 | -8.4%[44.1 µM]
COc1ccc(CNC(=O)c2cc3c(s2)CCN(C(C)=O)C3)cc1 | i
COc1ccc(Cl)cc1NC(=O)Cn1nc2c(cc1=O)CCCCC2 | 6.6%
COc1ccc(-c2nnc3n2CCN(C(=O)c2ccc(F)cc2)C3)cc1 | -1.8%
CCCOc1cccc(-c2nc(C(=O)NCC)cs2)c1 | -3.7%

Screening data deposited in PubChem BioAssay by National Center for Advancing Translational Sciences (NCATS).
